Inconclusive results are not listed. The source made the active and inactive calls. Unless noted, calls come from the whole dose curve; as a rule, active = well fitted curve in the direction sought with a large enough effect; inconclusive = small, poorly fitted or top-dose-only effect, or another doubt; inactive = no such curve, though single readings can be large; an effect the other way counts as inactive or inconclusive.
Tests used:
[1] = qHTS to identify inhibitors of the type 1 interferon - major histocompatibility complex class I in skeletal muscle: primary screen against the NCATS Pharmaceutical Collection (AID 1347407); conditions: human skeletal muscle cells, IFN-b-induced MHC-I HiBiT luminescence, 24 h; series mostly up to 45.9 µM;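 note: luminescence of HiBiT knocked into endogenous HLA-B as interferon-induced MHC class I level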
Summary of the method: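 Cells were seeded with 4 ng/ml IFN-beta, incubated 1 h, then dosed with compounds over eight 1:5 steps up to 46 uM final. After 24 h at 37 C, HiBiT lytic reagent was added and luminescence read after 10 min lysis in the dark.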

[2] = target: Protein phosphatase 1D (Homo sapiens) (UniProt O15297); assay: RapidFire Mass Spectrometry qHTS Assay for Modulators of WT P53-Induced Phosphatase 1 (WIP1) (AID 1347424); conditions: WIP1 dephosphorylation of phosphopeptide, RapidFire MS; series mostly up to 63 µM
Sequence of Protein phosphatase 1D (Homo sapiens) (O15297 whole entry, looked up): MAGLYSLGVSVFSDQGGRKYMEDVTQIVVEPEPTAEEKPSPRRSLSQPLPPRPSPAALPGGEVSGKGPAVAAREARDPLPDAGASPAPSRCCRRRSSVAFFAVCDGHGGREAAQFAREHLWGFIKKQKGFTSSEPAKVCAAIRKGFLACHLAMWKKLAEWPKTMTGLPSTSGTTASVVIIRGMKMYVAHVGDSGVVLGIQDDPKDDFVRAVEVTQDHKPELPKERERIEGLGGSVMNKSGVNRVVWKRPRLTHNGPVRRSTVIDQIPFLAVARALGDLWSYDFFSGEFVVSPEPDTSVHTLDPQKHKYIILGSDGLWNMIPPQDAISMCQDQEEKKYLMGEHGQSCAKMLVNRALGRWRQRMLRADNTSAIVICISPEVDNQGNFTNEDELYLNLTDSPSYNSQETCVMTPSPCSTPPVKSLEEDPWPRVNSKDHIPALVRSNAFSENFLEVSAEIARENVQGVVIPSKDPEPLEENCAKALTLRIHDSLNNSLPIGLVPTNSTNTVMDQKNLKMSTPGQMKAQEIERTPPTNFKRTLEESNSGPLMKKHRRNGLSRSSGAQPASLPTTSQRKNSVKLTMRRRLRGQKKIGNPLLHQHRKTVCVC
Summary of the method: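 RapidFire MS readout of dephosphorylated VEPPL-S-QETFS product, with 1 uM isotope-labelled peptide standard. Reaction: 10 nM WIP1, 2 uM phosphopeptide substrate, 5 min, room temperature, after 1 h compound preincubation; stopped with 0.5% formic acid.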

[3] = target: Protein phosphatase 1D (Homo sapiens) (UniProt O15297); assay: Rhodamine-PBP qHTS Assay for Modulators of WT P53-Induced Phosphatase 1 (WIP1) (AID 1347425); conditions: recombinant WIP1, Rhodamine-PBP phosphate fluorescence, real-time; series mostly up to 57.5 µM
Summary of the method: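 WIP1 (5 nM final) was preincubated with compound for 1 hour at room temperature. It then dephosphorylated 10 uM VEPPL-pS-QETFS peptide in Tris-HCl pH 7.5 with 30 mM MgCl2. Released Pi was detected by 10 uM Rh-PBP fluorescence (ex 525/em 598 nm) read at 1-min intervals for 11 min, as delta f1 - f0.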

[4] = Primary qHTS for inhibitors of La Crosse Virus (LACV) - induced cell death in SH-SY5Y cells (AID 1508616); conditions: SH-SY5Y LACV cytopathicity rescue, ATP luminescence, 6 d; series mostly up to 4.29 µM;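 note: top concentration of the series differs between compounds; higher means more rescue of cells from virus-induced death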
Summary of the method: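 Screening measures cell viability in LACV-infected SH-SY5Y cultures. Compound was added before virus (0.01 MOI), and ATP was detected by luminescence 6 days later.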

[5] = target: Calcium and integrin-binding protein 1 (Homo sapiens) (UniProt Q99828); assay: Primary qHTS for Identification of Calcium Integrin Binding Protein 1 (CIB1) Competitor (AID 1508620); conditions: CIB1-GST / FITC-alphaIIb peptide fluorescence polarization; series mostly up to 114 µM;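 note: GST tagged CIB1 binding a fluorescein labelled alphaIIb integrin peptide tracer; top concentration of the series differs between compounds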
Sequence of Calcium and integrin-binding protein 1 (Homo sapiens) (Q99828 whole entry, looked up): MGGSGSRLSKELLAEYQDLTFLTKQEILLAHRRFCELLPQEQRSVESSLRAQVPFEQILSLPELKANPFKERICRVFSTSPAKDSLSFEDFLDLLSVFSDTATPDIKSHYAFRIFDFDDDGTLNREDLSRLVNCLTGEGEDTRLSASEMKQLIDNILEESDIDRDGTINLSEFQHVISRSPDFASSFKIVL
Summary of the method: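 Fluorescence polarization competition: GST-tagged CIB1 (1 uM final) preincubated with compound 15 min at room temperature, then FITC-labelled alphaIIb peptide (100 nM final) added. After 15 min at room temperature, polarization read at Ex 480/Em 540.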

[6] = Primary qHTS for small molecule stabilizers of the endoplasmic reticulum resident proteome: Secreted ER Calcium Modulated Protein (SERCaMP) assay (AID 1508630); conditions: SH-SY5Y GLuc-SERCaMP (Gaussia luciferase released on ER calcium loss) secretion, thapsigargin, luminescence; series mostly up to 38.4 µM
Summary of the method: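 The SH-SY5Y reporter protocol was run at 3 concentrations up to 38.3 uM (primary) or 11 concentrations (follow-up): 16 h compound, 100 nM thapsigargin for 4 h, then extracellular luciferase luminescence.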

[7] = A High-Content qHTS Against Drug Library for the Identification of Small Molecules that Inhibit DYT1 Early Onset Primary Dystonia-Associated Cell Pathology (AID 1645839; calls by dose curve; note: potency is the fitted concentration of half-maximal effect); conditions: HEK293 Flp-In EGFP-delE TorsinA, punctate imaging, 48 h; series mostly up to 46.1 µM
Summary of the method: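 Cells were seeded and left for 24 h, then dosed with compound alongside tetracycline induction of mutant EGFP-TorsinA. They were incubated for 48 h, fixed in 4% paraformaldehyde, permeabilized and imaged for mislocalization (%pathology) and cell count.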

Measured: Potency

Cc1ccccc1C(=O)N1CC/C(=N\OS(=O)(=O)O)c2ccc(Cl)cc21
inactive: all assays above

CCOC(=O)N1CCC(n2c(=O)[nH]c3cc(Cl)ccc32)CC1
inactive: all assays above

O=C1Nc2cc(Cl)ccc2Oc2ccccc21
inactive: all assays above

Cc1ccccc1N1CCN(CCc2nnc3n2CCCC3)CC1
inactive: all assays above

Cc1cccc(N(C)C(=S)Oc2ccc3c(c2)C2CCC3C2)c1 (centres undefined)
inactive: all assays above

Cc1sccc1Br
inactive: all assays above

CN1Cc2cc(C(=O)N3CCC(C4CCNCC4)CC3)ccc2N[C@@H](CC(=O)O)C1=O
inactive: all assays above

Clc1ccc2c(c1)Nc1ccccc1S2
inactive: all assays above

Nc1nc2ccccc2n1Cc1ccc(F)cc1
inactive: all assays above

Cc1ccc2ccc(Cl)cc2n1
inactive: all assays above

Cc1ccc(/C=N/n2c(-c3ccccc3)csc2=S)cc1
inactive: all assays above

CC1(C)OC(=O)Nc2ccc(Br)cc21
inactive: all assays above

CCc1cc2cc(OC)c(OC)cc2c(Cc2ccccc2)n1
inactive: all assays above

O=C(CCOCCOCCOCCOCCC(=O)Nc1c(I)cc(I)c(C(=O)O)c1I)Nc1c(I)cc(I)c(C(=O)O)c1I
inactive: all assays above

CC(=O)OCC(=O)[C@@]1(O)CCC2C3CCC4=CC(=O)CC[C@]4(C)C3[C@@H](O)C[C@@]21C (some centres undefined)
inactive: all assays above

CN=C(N)NC(=O)Nc1c(C)cccc1C
inactive: all assays above

COc1cc(NS(=O)(=O)c2ccc(N)cc2)nc(C)n1
inactive: all assays above

CCC[C@H](N[C@@H](C)C(=O)N1[C@H](C(=O)O)C[C@@H]2CCCC[C@@H]21)C(=O)OCC
inactive: all assays above

CC(=O)Nc1ccc(S(=O)(=O)Nc2cc(C)on2)cc1
inactive: all assays above

CC(CC(C#N)(c1ccccc1)C(C)C)N(C)C (centres undefined)
inactive: all assays above

O=C1[C@@H]2[C@H]3CC[C@H](C3)[C@@H]2C(=O)N1CCCCN1CCN(c2ncccn2)CC1
inactive: all assays above

Nc1ccc([N+](=O)[O-])c(C(F)(F)F)c1
inactive: all assays above

OCCc1ccccc1
inactive: all assays above

O=C1NC(c2ccccc2)(c2ccccc2)C(=O)N1COP(=O)(O)O
inactive: all assays above

Nc1c[n+](N2CCOCC2)no1
inactive: all assays above

COc1cc(OC)nc(O[C@H](C(=O)O)C(OC)(c2ccccc2)c2ccccc2)n1
inactive: all assays above

O=C(CO)[C@@H](O)[C@H](O)[C@@H](O)CO
inactive: all assays above

CCOC(=O)O[C@]1(C(=O)OCCl)CC[C@H]2[C@@H]3CCC4=CC(=O)C=C[C@]4(C)[C@H]3[C@@H](O)C[C@@]21C
inactive: all assays above

CCOCCn1c(C2CCN(CCc3ccc(C(C)(C)C(=O)O)cc3)CC2)nc2ccccc21
not listed: [6]
inactive: all other assays above

CN1C(=O)c2ccccc2C1=O
not listed: [6]
inactive: all other assays above

COc1cc2c(cc1OC)CN(C(=O)[C@H](C)N[C@@H](CCc1ccccc1)C(=O)O)[C@H](C(=O)O)C2
inactive: all assays above

COc1ccc2c(c1)CCCC2=O
inactive: all assays above

CCCc1c2oc(C(=O)O)cc(=O)c2cc2c(=O)cc(C(=O)O)n(CC)c12
inactive: all assays above

CC(NN)c1ccccc1 (centres undefined)
not listed: [6]
inactive: all other assays above

CCN1C(=O)c2ccccc2C1Nc1ccc(OCCN2CCCCC2)cc1 (centres undefined)
not listed: [6]
inactive: all other assays above

Cc1ncc([N+](=O)[O-])n1C
inactive: all assays above

CN(C)CCN1CCN(c2cccc(Cl)c2)C1=O
not listed: [6]
inactive: all other assays above

NC(=O)NC1N=C([O][Al])NC1=O (centres undefined)
inactive: all assays above

O=C(O)c1ccccc1Nc1cc(Cl)ccc1C(=O)O
inactive: all assays above

CC[N+](CC)(CC)CCOC(=O)C(C1CCCC1)C1CCCC1
inactive: all assays above

CCCC(CCC)(C(=O)OCC)C(=O)OCC
not listed: [6]
inactive: all other assays above

CC(Oc1c(Cl)cccc1Cl)C1=NCCN1 (centres undefined)
inactive: all assays above

OC(CCCN1CCCCC1)(c1ccccc1)c1ccccc1
inactive: all assays above

CCN1CCN(C(=O)N[C@@H](C(=O)N[C@@H]2C(=O)N3[C@@H]2SC(C)(C)[C@H]3C(=O)O)c2ccccc2)C(=O)C1=O
not listed: [6]
inactive: all other assays above

CC1CC(=O)NN=C1c1ccc(NCC(C)(C)NCC(O)COc2cc(Cl)ccc2C#N)cc1 (centres undefined)
not listed: [6]
inactive: all other assays above

O=C(O)[C@@H](O)[C@H](O)[C@H](O)[C@@H](O)C(=O)O
inactive: all assays above

O=C(CCCl)NCCc1ccccc1
inactive: all assays above

C/C=C(/C(=C/C)c1ccc(OC(C)=O)cc1)c1ccc(OC(C)=O)cc1
active: [7] 8.91 µM
inactive: all other assays above

CCS(=O)(=O)c1ccc(OC)c(C(=O)OC)c1
inactive: all assays above

OC1(c2ccc(Cl)cc2)CCNCC1
inactive: all assays above

CC(C)NC(=O)c1ccc(C=O)cc1
inactive: all assays above

CCOc1ccc(NS(=O)(=O)c2ccc(N)cc2)nn1
inactive: all assays above

O=C(O)/C=C(\CC(=O)O)C(=O)O
inactive: all assays above

O=C(O)c1[nH]n(-c2ccc(S(=O)(=O)O)cc2)c(=O)c1N=Nc1ccc(S(=O)(=O)O)cc1
inactive: all assays above

CCC(=O)O[C@]1(C(=O)COC)[C@@H](C)C[C@H]2[C@@H]3CCC4=CC(=O)C=C[C@]4(C)C3(F)[C@@H](O)C[C@@]21C (some centres undefined)
inactive: all assays above

COC(=O)c1ccc(NC(C)=O)cc1OC
inactive: all assays above

— PubChem BioAssay (NCATS)
